ATXN2 expr inh – reduces ATXN2 reporter expression in HEK-293 cells. Potency, µM (series often up to 57 µM), inactives show at the top dose activity change, negative = inhibition, most hits filed as inhibitors. AID 1745845. 0.72% of 360,000 active. HEK-293 ATXN2-luciferase reporter, luminescence, 24 h; further: on the % scale 0 is the no-effect control and ±100 the full control effect; nearly all actives have a fitted effect of over 55% in size
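ATXN2-luciferase reporter cells (luciferase flanked by upstream and downstream ATXN2 gene portions) were treated 24 h at 37 °C with compounds at up to 57 uM. SteadyGlo luminescence gave expression; GF-AFC fluorescence gave viability.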
RORgamma inh – blocks mouse ROR gamma transcriptional activity. Drosophila S2 Gal4-RORgamma UAS-luciferase reporter, 20 h. Potency, µM (titrated, usually from 53.6 µM), without a hit: top-dose activity change, negative = inhibition, actives largely listed as inhibitors. 5.4% of 310,000 active. AID 2551; further: on the % scale 0 is the no-effect control and ±100 the full control effect; nearly all actives have a fitted effect of over 60% in size
Target sequence (P51450 whole entry, looked up, the tested form may be a part): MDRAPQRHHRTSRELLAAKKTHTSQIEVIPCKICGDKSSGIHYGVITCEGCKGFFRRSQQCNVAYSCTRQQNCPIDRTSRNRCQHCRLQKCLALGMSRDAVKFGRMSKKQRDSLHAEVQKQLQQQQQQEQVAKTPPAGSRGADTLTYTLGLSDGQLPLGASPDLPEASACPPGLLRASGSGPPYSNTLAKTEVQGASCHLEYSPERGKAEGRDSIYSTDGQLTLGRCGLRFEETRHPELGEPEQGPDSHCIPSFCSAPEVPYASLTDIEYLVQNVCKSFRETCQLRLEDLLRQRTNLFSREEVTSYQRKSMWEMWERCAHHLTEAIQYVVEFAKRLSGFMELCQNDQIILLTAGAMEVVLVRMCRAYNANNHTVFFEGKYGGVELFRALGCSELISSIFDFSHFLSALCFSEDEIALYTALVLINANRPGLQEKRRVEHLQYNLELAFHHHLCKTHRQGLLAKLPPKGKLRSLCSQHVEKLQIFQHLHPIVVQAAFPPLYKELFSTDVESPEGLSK
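Schneider cells (Drosophila), stable Gal4 DBD–ROR gamma + UAS-luc; 1 hr cmpd preincubation; Cu2+ induction 700 uM final; 20 hr ambient; luminescence.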
TGFb inhibitor – blocks TGF-b signaling | HepG2 CAGA-GFP TGF-b/SMAD3 reporter, GFP fluorescence, 18 h; TGF-beta stimulated, 500 pg/mL final | Potency, µM (doses to about 46.1 µM), for the others: top-dose activity, negative = inhibition, hits mostly inhibitors | 1.2% of 410,000 active | AID 588855; further: on the % scale 0 is the no-effect control and ±100 the full control effect; nearly all actives have a fitted effect of over 65% in size
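Inhibition of TGF-beta-driven CAGA-GFP reporter expression in HEPG2 cells is measured by cellular GFP fluorescence after 18 h stimulation with 500 pg/mL recombinant TGF-beta in 1% FBS medium at 37 degrees C.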
VP16 counter – Gal4-VP16 reporter inhibition counter-screen. Drosophila S2 Gal4-VP16 UAS-luciferase, luminescence, 20 h. Potency, µM (titrated, usually from 53.6 µM), for the others: at the highest dose activity, negative = inhibition, hits mostly inhibitors. 3.5% of 310,000 active;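 further: Gal4-VP16 expression switched on by copper sulfate through the metallothionein promoter; on the % scale 0 is the no-effect control and ±100 the full control effect; nearly all actives have a fitted effect of over 50% in size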
HepG2 viability – counter-screen for TGF-b inhibitors: cytotoxicity in HepG2 cells; HepG2 CAGA-GFP viability, ATP luminescence, 18 h; Potency, µM (titrated, usually from 46.1 µM), for inactives: top-dose activity change, negative = cytotoxicity, actives largely listed as cytotoxic; 0.76% of 410,000 active
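HepG2 CAGA-GFP cells (1000/well, DMEM with 1% FBS) received compound, then TGF-beta at 500 pg/mL final, and were incubated 18 hours at 37 degrees C. Viability was read by CellTiter-Glo luminescence. Media-only wells were set as complete cell-killing and DMSO as no toxicity.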
ATXN viability – cell viability loss in ATXN counter-screen; S2 cells (HEK-293 line with an ATXN2-luciferase reporter) viability, CellTiter-Fluor protease fluorescence, 24 h; Potency, µM (doses to about 56.7 µM), hits mostly cytotoxic; 0.49% of 400,000 active; AID 651635; further: nearly all actives have a fitted effect of over 40% in size
Starred values were filed as active, the others as inactive; i = inactive; ? = inconclusive; . = no result given; [ ] = another dose, or the depositor's remark. In the library only some 6.3% were active in any assay of this set; here they are far more common. The call rests on the fitted dose curve; in most records, active means well fitted curve in the direction sought with a large enough effect; inconclusive means small, poorly fitted or top-dose-only effect, or another doubt; inactive means no such curve, though single readings can be large; an effect the other way counts as inactive or inconclusive. Potency means the concentration at half of the fitted maximal effect.

SMILES | ATXN2 expr inh | RORgamma inh | TGFb inhibitor | VP16 counter | HepG2 viability | ATXN viability
O=c1c(S(=O)(=O)c2cccc(Cl)c2)cn(Cc2ccccc2)c2cc(N3CCOCC3)c(F)cc12 | . | . | -9.9% | . | 21.9% | .
CCCCC(=O)Nc1nnc(C2=COCCO2)o1 | 4.5% | 12.6µM* | 4.1% | 0.4% | 6.5% | i
CC[C@H](NC(C)C)[C@H](O)c1ccc(O)c(O)c1 | . | -12.7%[16.9 µM] | . | -16.0%[17 µM] | . | .
COC(=O)[C@@H]1C[C@H](NC(=O)c2cc(C(F)(F)F)ccc2Cl)CN1Cc1cccc(O)c1 | . | . | . | . | . | i
COc1ccc(OC)c(NC(=O)C(=O)NNC(=O)C23CC4CC(CC(C4)C2)C3)c1 | -32.0% | 2.51µM* | ? | ? | -36.5% | i
CCCCC(=O)NNC(=S)NC(=O)CCC | -36.2% | 10µM* | 5.2% | ? | -40.4% | i
Cc1ccc(OC(C)C(=O)N2CCc3ccccc32)c([N+](=O)[O-])n1 (configuration not stated) | . | . | 6.5% | . | -20.5% | i
O=C(NC(=S)Nc1ccc(Cc2ccncc2)cc1)c1ccc(F)cc1 | . | 4.47µM* | -11.0% | ? | -15.4% | ?
COc1ccc(Nc2ncc(C(=O)Nc3ccc(F)cc3F)c3ccccc23)cc1 | -19.7% | . | 12.6µM* | . | -35.3% | ?
CCc1ccc(CN(Cc2cn[nH]c2-c2ccc(OC)cc2)C(=O)Nc2ccc(Br)cc2)cc1 | . | . | 7.94µM* | . | -39.7% | .
CC(C)n1c(CSCc2ccc(Cl)cc2Cl)n[nH]c1=S | -3.9% | 1.41µM* | ? | 3.16µM* | -35.1% | i
CC(c1ccccc1)N1C(=O)c2cccnc2C1=O (configuration not stated) | -8.5% | 4.7% | 2.4% | 5.3% | -2.9% | i
CCN1CCCC1CNC(=O)c1ccc2c(c1)NC(=O)/C(=C\c1ccccc1Cl)S2 (configuration not stated) | . | . | ? | . | -96.1% | i
Cc1nc2ncnn2c(C)c1CCC(=O)NCc1ccccc1Cl | 2.3% | . | -12.6% | . | -21.5% | i
O=C(CN1C(=O)CC(c2ccco2)Sc2ccccc21)Nc1ccc(OC(F)(F)F)cc1 (configuration not stated) | 2.0% | . | 19.6% | . | -1.8% | i
Cc1ccc(S(=O)(=O)N/N=C/c2ccc(O)cc2O)cc1[N+](=O)[O-] | 0.5% | 32.8% | 10.2% | ? | 4.2% | i
CCOc1ccc2c(c1)C(N(CCN1CCOCC1)C(=S)Nc1ccccc1OC)CC(C)(C)O2 (configuration not stated) | . | 15.8µM* | -7.8% | ? | -5.7% | i
Cc1ccc(/C=N/Nc2nc3ccccc3[nH]2)s1 | -26.8% | 4.47µM* | ? | 5.01µM* | -16.6% | ?
CCc1c(C)nc2cc(-c3ccc(OC)c(OC)c3)nn2c1NCC1CC1 | 3.2% | 11.2µM* | -1.2% | 4.47µM* | -31.7% | ?
CCC(CNc1cc(OC)cc2cccnc12)NC1CCCCC1 (configuration not stated) | . | 15.8µM* | ? | ? | -109.1% | 17.8µM*
O=C(NC(=S)N1CCOCC1)c1cn(-c2ccccc2)nc1-c1ccccc1 | -15.4% | . | -5.4% | . | -27.1% | i
O=C(/C=C/c1ccc(Cl)cc1)Nc1ccc(N2CCOCC2)cc1 | -31.9% | 11.7% | 0.8% | 9.2%[10 µM] | -0.8% | i
Cc1cc(N/N=C/c2ccc(F)cc2)nc(NCc2ccccc2)n1 | 37.0% | 11.2µM* | -5.1% | ? | -52.6% | i
CCOc1cccc(C=NCCc2ccc(OC)c(OC)c2)c1O | . | ? | -1.3% | -14.5% | -9.3% | i
Cc1ccc(C(=O)OC/C(O)=C(\C#N)c2nc3ccccc3[nH]2)cc1S(=O)(=O)N1CCOCC1 | -12.9% | ? | -26.7% | ? | 0.5% | i
SMILES | ATXN2 expr inh | RORgamma inh | TGFb inhibitor | VP16 counter | HepG2 viability | ATXN viability
O=C(N/N=C/c1ccco1)c1ccncc1 | 14.4% | ? | -11.1% | ? | 1.6% | i
CCOC(=O)N1CCN(S(=O)(=O)c2ccc(C(=O)N(CCN(CC)CC)c3nc4c(C)cccc4s3)cc2)CC1 | 1.7% | 15.1% | 0.0% | 18.4% | -25.3% | i
COC(=O)C1=C(C)C(c2ccc(OC)cc2)NC(=S)N1 (configuration not stated) | 3.7% | 10µM* | -10.3% | -3.4% | 4.5% | i
Cc1ccc(OCC(=O)NC(=S)Nc2ccc(Br)c(C)n2)cc1 | -8.6% | 2.51µM* | -13.7% | -11.1% | -14.2% | i
C(=N\NC(=Nc1ccccc1)c1ccccn1)/c1ccccn1 | ? | 3.16µM* | -4.3% | 3.16µM* | -39.9% | i
COc1cccc(-n2cc(C(=O)Nc3cc(C)c(Cl)cc3OC)c3ccccc3c2=O)c1 | . | . | -8.7% | . | -8.9% | .
FC(F)(F)c1cnc(NNC(=S)Nc2cccnc2)c(Cl)c1 | . | 12.6µM* | ? | ? | 0.1% | i
CC1(C)Cc2ccccc2C(NNC(=O)c2ccccc2)=N1 | -11.0% | -12.4% | -1.1% | -8.0% | -20.0% | i
COc1cc(O)c(C(=O)c2ccccc2)cc1O | . | 12.6µM* | . | ? | . | .
Cc1cccc(NC(=S)NCc2cccs2)c1C | 2.7% | 3.55µM* | -5.7% | 10µM* | 2.1% | i
COc1ccc(/C=C/C(=O)c2ccc(O)cc2O)cc1OC | . | 2µM* | . | ? | . | .
COc1cccc(CNC(=O)N2CCC(CN3CCC(C)CC3)CC2)c1 | -6.9% | . | -14.8% | . | -22.6% | ?
O=C(N/N=C/c1ccncc1)c1cc([N+](=O)[O-])cc([N+](=O)[O-])c1 | -11.7% | -32.6% | -1.6% | -10.5% | -11.5% | i
Cc1ccc(C(=O)O/N=C(\N)c2ccccc2)c(Cl)c1 | -20.2% | 4.47µM* | -26.4% | 8.91µM* | -18.1% | ?
O=C1C=C(c2ccc(Cl)c(C(F)(F)F)c2)C[C@@H](c2ccc(Cl)cc2)C1 | -16.4% | . | 14.1µM* | . | -45.0% | i
COc1ccc(NS(=O)(=O)c2ccc(C)c(NC(=O)CNC(=O)c3ccco3)c2)cc1 | 12.9% | . | 0.0% | . | -0.1% | i
O=c1[nH]c2sc3c(c2c(=O)n1Cc1ccccc1)CCC3 | -2.6% | -14.8%[10 µM] | -6.0% | -0.6% | -9.2% | i
Cc1cccc(Cn2c(CN3CCCC(C)C3)nc3c2c(=O)n(C)c(=O)n3C)c1 (configuration not stated) | 3.0% | . | 5.3% | . | 0.4% | i

Source: PubChem BioAssay (National Center for Advancing Translational Sciences (NCATS))
